Data taken from a collection of fitness landscapes (doi:10.1038/s41467-024-54723-y).
Over roughly 18,000 sequences, “TetR repression strength (sort-seq, GFP reporter)” has its median near 0.23; the highest 2% begin near 0.68. Many of the other results were omitted from the sample, so the highest values are more common in it than they were.

Target: TetR (class B, Tn10) (UniProt P04483)
Test: TetR repression strength (sort-seq, GFP reporter) (relative to tetO2 = 1); higher = stronger repression
Details: E. coli
In short: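 Repression strength was calculated by subtracting the read-weighted mean bin from the top bin index plus one and dividing by the unaltered operator's value. The plasmid library was low-copy in E. coli SIG10-MAX, with eight randomized operator positions between a constitutive promoter and sfGFP and constitutive TetR. Cultures grew 5 h at 37 °C in LB containing 50 µg/mL chloramphenicol before 10^6 cells were sorted by FACS into 13 fluorescence bins, each sequenced on Illumina. Three independent transformations were averaged for members having ≥30 reads in all replicates and a CV ≤0.5.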

TetR (class B, Tn10), sequence (P04483 whole entry): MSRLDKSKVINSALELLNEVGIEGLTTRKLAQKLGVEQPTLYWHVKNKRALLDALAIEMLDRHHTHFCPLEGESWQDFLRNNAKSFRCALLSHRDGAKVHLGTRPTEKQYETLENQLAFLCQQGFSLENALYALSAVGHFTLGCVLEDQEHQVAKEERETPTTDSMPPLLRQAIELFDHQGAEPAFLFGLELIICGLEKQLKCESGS

Row | Sequence | TetR repression strength
1 | TCCCTGTAAGTGACGGAGA | 0.796
2 | TCCCAGAGAGTACTAGAGA | 0.336
3 | TCCCTGTCAGTCGGGGAGA | 0.154
4 | TCCCTTTGAGTAAGGGAGA | 0.152
5 | TCCCTCGTAGTGGGTGAGA | 0.815
6 | TCCCCTGTAGTCGGGGAGA | 0.858
7 | TCCCCGTCAGTTTGCGAGA | 0.741
8 | TCCCAATCAGTGATAGAGA | 0.785
9 | TCCCTATCAGTTTTTGAGA | 0.472
10 | TCCCGCTGAGTTAGGGAGA | 0.929
11 | TCCCAGACAGTCATCGAGA | 0.368
12 | TCCCAGTCAGTTGAAGAGA | 0.858
13 | TCCCGTGGAGTACTAGAGA | 0.229
14 | TCCCAGCAAGTATGGGAGA | 0.71
15 | TCCCCACGAGTGGATGAGA | 0.382
16 | TCCCTCGCAGTGGATGAGA | 0.323
17 | TCCCTATCAGTCACCGAGA | 0.789
18 | TCCCGTCGAGTCGTTGAGA | 0.134
19 | TCCCTAGGAGTACGCGAGA | 0.226
20 | TCCCGCGTAGTGGTTGAGA | 0.826
21 | TCCCGGGCAGTGGGCGAGA | 0.253
22 | TCCCATAGAGTGCGTGAGA | 0.18
23 | TCCCTTATAGTATCAGAGA | 0.186
24 | TCCCTAGTAGTGCTTGAGA | 0.594
25 | TCCCTGGGAGTTTAGGAGA | 0.302
26 | TCCCTTTCAGTTTTGGAGA | 0.151
27 | TCCCTATCAGTAATTGAGA | 0.787

Row | Sequence | TetR repression strength
28 | TCCCCTAGAGTTGAGGAGA | 0.239
29 | TCCCCAATAGTAGTCGAGA | 0.459
30 | TCCCCACCAGTGGATGAGA | 1.05
31 | TCCCGTTGAGTGTTTGAGA | 0.13
32 | TCCCAGAAAGTCAATGAGA | 0.289
33 | TCCCGCGTAGTTGTTGAGA | 0.402
34 | TCCCGGTCAGTGCTAGAGA | 0.638
35 | TCCCCCATAGTTAGGGAGA | 0
36 | TCCCCTGTAGTGTTTGAGA | 0.396
37 | TCCCCGTCAGTAGGCGAGA | 0.243
38 | TCCCGTCGAGTGAAGGAGA | 0.311
39 | TCCCTCTAAGTTAGTGAGA | 0.241
40 | TCCCAATCAGTGGTAGAGA | 0.521
41 | TCCCGGGTAGTGACGGAGA | 0.181
42 | TCCCTGTTAGTTTGTGAGA | 0.4
43 | TCCCAGCTAGTGATTGAGA | 0.306
44 | TCCCGTGCAGTGATAGAGA | 0.647
45 | TCCCGGCTAGTAGCAGAGA | 0.0201
46 | TCCCGTGCAGTGGGAGAGA | 0.177
47 | TCCCCCGGAGTGGTTGAGA | 0.192
48 | TCCCATGGAGTTTGGGAGA | 0.201
49 | TCCCGATGAGTTAATGAGA | 0.196
50 | TCCCTTGCAGTGTACGAGA | 0.204
51 | TCCCCGCCAGTAAAAGAGA | 0.389
52 | TCCCTCTCAGTTATCGAGA | 0.603
53 | TCCCAAATAGTGTGGGAGA | 0.459
54 | TCCCTGTTAGTGGGGGAGA | 0.737

Row | Sequence | TetR repression strength
55 | TCCCTGCTAGTGATCGAGA | 0.745
56 | TCCCGGAAAGTCTCGGAGA | 0.107
57 | TCCCTTGTAGTCTTGGAGA | 0.287
58 | TCCCGACTAGTTCGCGAGA | 0.367
59 | TCCCATGTAGTCCTGGAGA | 0.341
60 | TCCCTATTAGTGACTGAGA | 0.345
61 | TCCCTACCAGTGATCGAGA | 0.593
62 | TCCCCTAGAGTGCAAGAGA | 0.552
63 | TCCCTGGGAGTGACAGAGA | 0.299
64 | TCCCTATCAGTGGGTGAGA | 0.554
65 | TCCCGATCAGTGACAGAGA | 0.742
66 | TCCCCAGTAGTTGGTGAGA | 0.114
67 | TCCCTATCAGTTATTGAGA | 0.504
68 | TCCCATTCAGTGATAGAGA | 0.707
69 | TCCCGGCCAGTTGTTGAGA | 0.199
70 | TCCCGGAGAGTTACAGAGA | 0.245
71 | TCCCCGCGAGTTGTAGAGA | 0.0957
72 | TCCCATGCAGTGCACGAGA | 0.17
73 | TCCCAAGCAGTGATAGAGA | 0.505
74 | TCCCTTCCAGTTTCAGAGA | 0.819
75 | TCCCGGGAAGTATTCGAGA | 0.391
76 | TCCCGGTGAGTGACCGAGA | 0.207
77 | TCCCACTTAGTGACAGAGA | 0.396
78 | TCCCGATCAGTGAGCGAGA | 0.544
79 | TCCCTATTAGTGATAGAGA | 0.878
80 | TCCCCTTGAGTATGCGAGA | 1.05
81 | TCCCGACTAGTCAGGGAGA | 0.515

Row | Sequence | TetR repression strength
82 | TCCCGGTCAGTTCCTGAGA | 0.26
83 | TCCCTATAAGTGATAGAGA | 0.994
84 | TCCCTGTCAGTTGGAGAGA | 0.36
85 | TCCCCTCTAGTGGCCGAGA | 0.17
86 | TCCCGAACAGTGTAGGAGA | 0.0968
87 | TCCCAGCGAGTAGAAGAGA | 0.334
88 | TCCCGTGTAGTTGGAGAGA | 0.191
89 | TCCCAATGAGTTCAGGAGA | 0.243
90 | TCCCCGTTAGTTTTAGAGA | 0.25
91 | TCCCAATTAGTTTGAGAGA | 0.313
92 | TCCCGGGCAGTGAAGGAGA | 0.251
93 | TCCCATTTAGTCTATGAGA | 0.279
94 | TCCCAACTAGTAAATGAGA | 0.567
95 | TCCCGTCCAGTCTGAGAGA | 0.152
96 | TCCCTTTCAGTGACTGAGA | 0.435
97 | TCCCGTGCAGTCGTCGAGA | 0.216
98 | TCCCGAGTAGTAACGGAGA | 0.461
99 | TCCCTTTCAGTCATCGAGA | 0.53
100 | TCCCACCCAGTCAATGAGA | 0.783
101 | TCCCTAGGAGTACGAGAGA | 1.01
102 | TCCCTGTTAGTGGTCGAGA | 0.187
103 | TCCCTTGGAGTCGGCGAGA | 0.0727
104 | TCCCGGACAGTATATGAGA | 0.304
105 | TCCCCAGTAGTCTGAGAGA | 0.0196
